Assay outcomes as filed in PubChem.
MEKK2 WT-MEK5: raises or lowers MEK5 binding to wildtype human MEKK2 PB1 domain. Q9Y2U5. 1.1% of 290,000 active. bead flow cytometry, Alexa488-MEK5 binding to MEKK2 WT; actives lie on both sides. binding response (% of control), % at 10 µM; in the data active means binding response below about 67% or above about 130%
VLA-4 inh: inhibition in a human VLA-4 binding assay; VLA-4 expressing cells, ligand binding flow cytometry; AID 2557; P13612; inhibition, % (about 7 µM as worked out from the volumes in the protocol); 0.2% of 330,000 active; in the data active means inhibition above about 50%
Target sequence (P13612 whole entry, looked up): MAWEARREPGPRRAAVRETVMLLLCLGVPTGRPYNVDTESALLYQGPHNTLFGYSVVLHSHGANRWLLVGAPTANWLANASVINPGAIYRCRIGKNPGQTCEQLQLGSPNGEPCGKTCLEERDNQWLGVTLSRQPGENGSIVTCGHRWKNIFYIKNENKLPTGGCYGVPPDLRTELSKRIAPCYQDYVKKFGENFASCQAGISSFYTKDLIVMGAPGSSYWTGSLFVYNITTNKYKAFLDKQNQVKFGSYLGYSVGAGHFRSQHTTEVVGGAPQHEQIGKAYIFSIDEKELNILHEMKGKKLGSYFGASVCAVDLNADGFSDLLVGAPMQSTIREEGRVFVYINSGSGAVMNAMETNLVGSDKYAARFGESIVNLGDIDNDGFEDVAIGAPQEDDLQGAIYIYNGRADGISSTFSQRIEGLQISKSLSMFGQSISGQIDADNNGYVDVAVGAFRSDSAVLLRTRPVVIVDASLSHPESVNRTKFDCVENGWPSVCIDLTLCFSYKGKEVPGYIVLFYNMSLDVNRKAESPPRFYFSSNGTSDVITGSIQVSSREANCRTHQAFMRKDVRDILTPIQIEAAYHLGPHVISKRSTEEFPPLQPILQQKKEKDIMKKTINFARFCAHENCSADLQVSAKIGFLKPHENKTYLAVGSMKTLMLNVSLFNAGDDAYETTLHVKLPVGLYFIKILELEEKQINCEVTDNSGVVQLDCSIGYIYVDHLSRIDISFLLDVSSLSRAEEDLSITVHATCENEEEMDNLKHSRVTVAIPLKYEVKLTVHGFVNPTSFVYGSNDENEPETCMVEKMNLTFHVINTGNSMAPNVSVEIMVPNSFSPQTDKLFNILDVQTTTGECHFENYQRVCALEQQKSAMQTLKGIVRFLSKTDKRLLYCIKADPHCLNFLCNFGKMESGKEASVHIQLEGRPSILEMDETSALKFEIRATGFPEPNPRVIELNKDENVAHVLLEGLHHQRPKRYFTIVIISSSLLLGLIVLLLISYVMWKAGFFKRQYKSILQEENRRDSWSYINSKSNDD
MEKK3 PB1 HTS: modulators (inhibitors or enhancers) of MEK5 binding to human MEKK3 PB1 domain; bead-based flow cytometry, Alexa488-MEK5 binding to MEKK3; actives lie on both sides; 0 = blocked by unlabeled MEK5, 100 = vehicle; binding response (% of control), % at 10 µM; 1.4% of 290,000 active;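 active means binding response more than 3 SD above or below the average of its plate-row segment, actives on both sides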;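 further: Alexa488 bead fluorescence after subtracting the streptavidin-only scavenger bead signal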
MEKK2 mut-MEK5: signal of MEK5 binding to mutant human MEKK2 PB1 domain; percent response, % at 10 µM; bead flow cytometry, Alexa488-MEK5 binding to MEKK2 mutant; AID 1530; 0.35% of 290,000 active; in the data active means percent response above about 24%, passing the limit was not always enough
MEKK2wt confirm: raises or lowers MEK5 binding to wildtype human MEKK2, retest | shares compounds with MEKK3 PB1 HTS | bead flow cytometry, Alexa488-MEK5 binding to MEKK2 WT; actives lie on both sides | AID 1892 | binding response (% of control), % at 10 µM | 2.4% of 5,900 active; in the data active means binding response below about 16% or above about 210%; inactive means in between
MEKK2mut-MEK5: signal of MEK5 binding to mutant human MEKK2, retest; 2% of 5,900 active; bead flow cytometry, Alexa488-MEK5 binding to MEKK2 mutant; AID 1893; shares compounds with MEKK3 PB1 HTS; percent response, % at 10 µM; in the data active means percent response mostly above about 71%, no sharp cut-off; inactive means mostly below about 38%;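 further: higher means compound restores mutant binding toward wildtype level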
MEKK3 confirm: confirmation of inhibitors of MEK5 binding to human MEKK3. shares compounds with MEKK3 PB1 HTS. bead flow cytometry, Alexa488-MEK5 binding to MEKK3; active compounds read low. binding response (% of control), % at 10 µM. 1.8% of 5,900 active;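 active means binding response below 72% of control, or above a set upper limit, though filed actives all read lower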;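 further: lower values mean stronger disruption of MEK5 binding to MEKK3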
Of the large screens only hits and unclear results are named; the others gave an inactive call (follow-up assays come after a bar, where shown); [ ] = remark or other dose. In the library only some 2.2% were active in any assay of this set; here they are far more common.

COc1ccc(NC(=O)CC(C(=O)O)C(C)c2ccccc2)cc1 (centres undefined)	MEKK2 WT-MEK5 160, MEKK2 mut-MEK5 29 | MEKK2wt confirm inactive | MEKK2mut-MEK5 inactive | MEKK3 confirm inactive
C/C(=N\N=C\c1ccc(N(C)C)cc1)c1cccc([N+](=O)[O-])c1	MEKK3 PB1 HTS 73[inhibitor] | MEKK2wt confirm inactive | MEKK2mut-MEK5 inactive | MEKK3 confirm inactive
CCN(c1ccc(N=Cc2c(O)n(Cc3ccc(OC)cc3)c(=O)c3ccccc23)cc1)C(C)C	MEKK3 PB1 HTS 56.0[inhibitor], MEKK2 mut-MEK5 175.0 (no result: MEKK2 WT-MEK5, VLA-4 inh) | MEKK2wt confirm inactive | MEKK2mut-MEK5 inactive | MEKK3 confirm inactive
COc1cc(NC(=O)c2cccc(Cl)c2)ccc1NC(=O)c1cccs1	MEKK3 PB1 HTS 133 | MEKK2wt confirm inactive | MEKK2mut-MEK5 inactive | MEKK3 confirm inactive
CC(=O)c1cccc(NS(=O)(=O)c2ccc(N/C=C\C(=O)c3ccc(C)cc3)cc2)c1	none
COC(=O)c1c(C)oc(C)c1S(=O)(=O)N1CCCC1	MEKK3 PB1 HTS 131 | MEKK2wt confirm inactive | MEKK2mut-MEK5 inactive | MEKK3 confirm inactive
CCOC(=O)c1[nH]c(C)c(C(=O)OCC)c1C	none
O=C(NNC(=O)c1cccnc1SCc1cccc([N+](=O)[O-])c1)c1ccc(F)cc1	none
CC(=O)c1ccc(NC(=O)C2CCCO2)cc1 (centres undefined)	none
O=C(NCCN1CCOCC1)c1cc(Sc2ccc(F)cc2F)nc2ccccc12	none
COc1cccc(-c2nc(CS(=O)(=O)CC(=O)NCCN3CCOCC3)c(C)o2)c1	none
O=[N+]([O-])c1ccccc1OCCN1CCOCC1	none
O=c1c(-c2ccco2)[n+]([O-])c2ccccc2n1OCc1ccccc1[N+](=O)[O-]	none
CN(C)CCN1C(=O)c2oc3ccc(Cl)cc3c(=O)c2C1c1cccc(Br)c1 (centres undefined)	MEKK2 WT-MEK5 139, MEKK3 PB1 HTS 129 | MEKK2wt confirm inactive | MEKK2mut-MEK5 inactive | MEKK3 confirm inactive
CN(C)C(=O)C(CCN1CCC(O)(c2ccc(Cl)cc2)CC1)(c1ccccc1)c1ccccc1	MEKK2 WT-MEK5 150 | MEKK2wt confirm inactive | MEKK2mut-MEK5 inactive | MEKK3 confirm inactive
NCC(=O)Nc1ccc(Cl)cc1C(=O)c1ccc[nH]1	none (no result: VLA-4 inh)
O=c1o[nH]c(-c2ccccc2)c1C1=NCCCCC1	MEKK3 PB1 HTS 73[inhibitor] | MEKK2wt confirm inactive | MEKK2mut-MEK5 inactive | MEKK3 confirm inactive
CC(C)(CC(=O)O)CC(=O)Nc1ccc(Cl)c(Cl)c1	none
Oc1[nH]c2ccccc2c1C1=NCCCC1	none
COC(=O)c1c(C)oc(C)c1S(=O)(=O)NC(C)(C)C	none
COc1cccc(-c2c(C#N)c(N)nc3c2c(C)nn3-c2ccccc2)c1O	none
CN1CCN(c2ncccc2S(=O)(=O)N2CCCCC2)CC1	MEKK2 WT-MEK5 1.0[inhibitor], MEKK3 PB1 HTS 1.0[inhibitor] | MEKK2wt confirm inactive | MEKK2mut-MEK5 inactive | MEKK3 confirm inactive
CCOC(=O)c1cc2c(=O)n3cccc(C)c3nc2n(CCOC)c1=NC(C)=O	none
CC(=O)c1cn(-c2ccc(Cl)cc2)c(=O)[nH]c1=O	none
COc1ccccc1NC(=O)c1ccc(NC(=O)COC(=O)C2CCCCC2)cc1	MEKK3 PB1 HTS 137 | MEKK2wt confirm inactive | MEKK2mut-MEK5 inactive | MEKK3 confirm inactive
Oc1c(Cl)cc(Cl)cc1/C=N/Nc1ncc(Br)cn1	MEKK3 PB1 HTS 138 | MEKK2wt confirm inactive | MEKK2mut-MEK5 inactive | MEKK3 confirm inactive
Cc1ccc(-n2cc(CNCCc3cscn3)c(-c3ccc(F)cc3)n2)cc1	none
Cc1ccc(C2N(C)C(=O)c3ccccc3N2C)cc1 (centres undefined)	none
CCN1C(=O)/C(=C/C=C2\C=CN(CC)c3ccccc32)SC1=S	MEKK2 WT-MEK5 42[inhibitor], MEKK3 PB1 HTS 75[inhibitor] | MEKK2wt confirm inactive | MEKK2mut-MEK5 inactive | MEKK3 confirm inactive
CC(C(=O)Nc1ccc(O)cc1C(=O)O)N1C(=O)/C(=C\c2cccs2)SC1=S (centres undefined)	none
CCN(CC)CCN(C(=O)c1ccc(C(=O)c2ccccc2)cc1)c1nc2c(OC)cccc2s1	MEKK2 WT-MEK5 178.0, MEKK2 mut-MEK5 42.0 | MEKK2wt confirm inactive | MEKK2mut-MEK5 inactive | MEKK3 confirm inactive
Cc1cnc(C(=O)Nc2ccccc2-n2cccc2)cn1	none
CCN(CC)S(=O)(=O)c1ccc(NS(=O)(=O)c2ccc3oc(=O)[nH]c3c2)cc1	none
COc1cc(CNCCc2ccc(S(N)(=O)=O)cc2)ccc1OCc1ccc(Cl)cc1	MEKK2 WT-MEK5 232, MEKK2 mut-MEK5 71 | MEKK2wt confirm inactive | MEKK2mut-MEK5 inactive | MEKK3 confirm inactive
CCCC1CC(C(=O)Nc2ccccc2)C(=O)O1 (centres undefined)	none (no result: MEKK2 WT-MEK5, MEKK3 PB1 HTS, MEKK2 mut-MEK5)
CCOc1cc(CNCCc2ccc(S(N)(=O)=O)cc2)ccc1OCc1ccc(Cl)cc1	MEKK2 WT-MEK5 214, MEKK2 mut-MEK5 46 | MEKK2wt confirm inactive | MEKK2mut-MEK5 inactive | MEKK3 confirm inactive
CCCn1c(SC(C(=O)Nc2cccc(OC)c2)c2ccccc2)nc2ccccc2c1=O (centres undefined)	MEKK3 PB1 HTS 142 | MEKK2wt confirm inactive | MEKK2mut-MEK5 inactive | MEKK3 confirm inactive
O=C(Nc1cccnc1)c1ccc(CN2CCc3ccccc3C2)cc1	none
Cc1cccc(CN2CCN(CC(=O)NCCCN3CCN(c4ccc(F)cc4)CC3)C2=O)c1	MEKK2 WT-MEK5 180.0 | MEKK2wt confirm inactive | MEKK2mut-MEK5 inactive | MEKK3 confirm inactive
c1ccc(COc2ccc3nocc3c2)cc1	none (no result: MEKK2 WT-MEK5, MEKK3 PB1 HTS, MEKK2 mut-MEK5)
Cc1ccc(-n2cc(CNCCCn3ccnc3C)c(-c3ccc(F)cc3)n2)cc1	MEKK2 WT-MEK5 306, MEKK2 mut-MEK5 178 | MEKK2wt confirm inactive | MEKK2mut-MEK5 77 | MEKK3 confirm inactive
COc1ccc(C(=O)NC2CCSc3ccccc32)cc1S(=O)(=O)N1CCOCC1 (centres undefined)	none (no result: MEKK2 WT-MEK5, MEKK3 PB1 HTS, MEKK2 mut-MEK5)
CC1CCN(CCOCCOc2ccc(Cl)cc2Br)CC1	MEKK2 WT-MEK5 147.0 | MEKK2wt confirm inactive | MEKK2mut-MEK5 inactive | MEKK3 confirm inactive
COc1ccccc1CNC(=O)CSc1nnc2ccc(-c3cccnc3)nn12	MEKK2 mut-MEK5 171 | MEKK2wt confirm inactive | MEKK2mut-MEK5 inactive | MEKK3 confirm inactive
Cc1ccc(CSCC(=O)NCc2cccnc2)cc1	MEKK3 PB1 HTS 137 | MEKK2wt confirm inactive | MEKK2mut-MEK5 inactive | MEKK3 confirm inactive
